PubChem BioAssay
Results with a measured potency or affinity are listed apart. Values without a mark were called inactive. No rule for the calls is given here.

Assay: IOSE-T80 ovarian epithelial cell cytotoxicity, dose response, cytotoxicity control for PAX8 inhibitor project, plate reader, dry powder samples (AID 743045);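 also: 0% = neutral control median and -100% = positive control median; more negative values mean more cell killing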
Conditions: IOSE-T80 ovarian epithelial cells; series mostly up to 35 µM; activity change, negative = cytotoxicity: at the top concentration

Structure (SMILES)	activity change, negative = cytotoxicity
C[C@@H]1CCCCO[C@@H](CN(C)Cc2ccc(C(F)(F)F)cc2)[C@@H](C)CN([C@@H](C)CO)C(=O)c2cc(NS(=O)(=O)c3ccc(F)cc3)ccc2O1	28.1% [at 30 µM]
COc1ccc(NC(=O)Nc2ccc3c(c2)C(=O)N([C@@H](C)CO)C[C@@H](C)[C@@H](CN(C)CC2CCCCC2)OCCCC[C@@H](C)O3)cc1	9.64%
C[C@@H]1CN([C@H](C)CO)C(=O)c2cc(NC(=O)Nc3ccc(F)cc3)ccc2O[C@@H](C)CCCCO[C@@H]1CN(C)Cc1ccc2c(c1)OCO2	3.66%
COc1cccc(S(=O)(=O)N2CC[C@H]3[C@@H](CO)N(C)c4ccc(C#Cc5ccc(F)cc5)cc4[C@H]32)c1	8.55%
C[C@@H]1CCCCO[C@H](CN(C)Cc2ccc(C(F)(F)F)cc2)[C@H](C)CN([C@@H](C)CO)C(=O)c2cc(NS(=O)(=O)c3cccs3)ccc2O1	-7.29%
C[C@@H]1CN([C@@H](C)CO)C(=O)Cc2cc(NC(=O)NC3CCCCC3)ccc2O[C@@H]1CN(C)Cc1ccc(-c2ccccc2)cc1	-13.3%
O=C(Nc1ccc(Cl)c(Cl)c1)N[C@@H]1CC[C@H](CCn2cc(C3CCCCC3)nn2)O[C@H]1CO	4.43%
C[C@@H]1CCCCO[C@@H](CN(C)Cc2ccc(C(F)(F)F)cc2)[C@@H](C)CN([C@@H](C)CO)C(=O)c2cc(NS(=O)(=O)c3ccccc3)ccc2O1	12.1%
C[C@@H]1CN([C@@H](C)CO)C(=O)Cc2cc(NC(=O)CCC(F)(F)F)ccc2O[C@H]1CN(C)Cc1ccc(-c2ccccc2)cc1	12.5%
C[C@@H]1CCCCO[C@H](CN(C)Cc2ccc(C(F)(F)F)cc2)[C@H](C)CN([C@H](C)CO)C(=O)c2cc(NS(=O)(=O)c3ccccc3)ccc2O1	22.4%
O=S(=O)(c1ccccc1F)N1CC[C@@H]2[C@@H](CO)Nc3ccc(C4=CCCCC4)cc3[C@@H]21	11.3%
Cc1noc(C)c1S(=O)(=O)N(C)C[C@@H]1OCCCC[C@H](C)Oc2ccc(NS(=O)(=O)c3ccc(Cl)cc3)cc2C(=O)N([C@H](C)CO)C[C@@H]1C	2.52%
C[C@@H]1CCCCO[C@H](CN(C)Cc2ccc(Cl)c(Cl)c2)[C@H](C)CN([C@@H](C)CO)C(=O)c2cc(NC(=O)Nc3ccccc3)ccc2O1	9.05%
C[C@H](CO)N1C[C@H](C)[C@@H](CN(C)S(=O)(=O)c2ccc(Cl)cc2)OCCCC[C@H](C)Oc2ccc(NS(=O)(=O)c3ccc(Cl)cc3)cc2C1=O	8.94%
C[C@@H]1CN([C@H](C)CO)S(=O)(=O)c2ccc(C#CC3CCCC3)cc2O[C@@H]1CN(C)C(=O)Cc1ccncc1	22.7%
O=C(C[C@H]1CC[C@H]2[C@@H](COC[C@@H](O)CN2Cc2ccc(Oc3ccccc3)cc2)O1)N1CCCCC1	17.1%
C[C@@H]1CCCCO[C@@H](CN(C)C(=O)Nc2cccc3ccccc23)[C@H](C)CN([C@H](C)CO)C(=O)c2cc(NS(=O)(=O)c3ccccc3)ccc2O1	3.27%
CCCNC(=O)Nc1ccc2c(c1)OC[C@H](C)N(Cc1ccc(-c3ccccn3)cc1)C[C@@H](C)[C@@H](OC)CN(C)C2=O	2.21%
CN1c2ccc(-c3cccc(F)c3)cc2[C@@H]2[C@@H](CCN2C(=O)Cc2ccccc2)[C@@H]1CO	16.3%
C[C@@H]1CN([C@H](C)CO)C(=O)Cc2cc(NC(=O)Nc3ccc(F)cc3)ccc2O[C@H]1CN(C)Cc1ccc(Cl)c(Cl)c1	9.23%
COc1ccc(NC(=O)Nc2ccc3c(c2)CC(=O)N([C@H](C)CO)C[C@@H](C)[C@@H](CN(C)Cc2ccc(Oc4ccccc4)cc2)O3)cc1	4.55%
C[C@@H]1CCCCO[C@H](CN(C)Cc2ccc(C(F)(F)F)cc2)[C@H](C)CN([C@H](C)CO)C(=O)c2cc(NS(=O)(=O)c3cccs3)ccc2O1	16.3%

Assay: A2780 ovarian cancer cell cytotoxicity, dose response, cytotoxicity control, plate reader, dry powder samples (AID 743046);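 also: 0% = neutral control wells and -100% = cytotoxic reference compound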
Conditions: series mostly up to 35 µM; activity change, negative = cytotoxicity: at the top concentration

Structure (SMILES)	activity change, negative = cytotoxicity
C[C@@H]1CCCCO[C@@H](CN(C)Cc2ccc(C(F)(F)F)cc2)[C@@H](C)CN([C@@H](C)CO)C(=O)c2cc(NS(=O)(=O)c3ccc(F)cc3)ccc2O1	-3.88% [at 30 µM]
COc1ccc(NC(=O)Nc2ccc3c(c2)C(=O)N([C@@H](C)CO)C[C@@H](C)[C@@H](CN(C)CC2CCCCC2)OCCCC[C@@H](C)O3)cc1	10.8%
C[C@@H]1CN([C@H](C)CO)C(=O)c2cc(NC(=O)Nc3ccc(F)cc3)ccc2O[C@@H](C)CCCCO[C@@H]1CN(C)Cc1ccc2c(c1)OCO2	6.53%
COc1cccc(S(=O)(=O)N2CC[C@H]3[C@@H](CO)N(C)c4ccc(C#Cc5ccc(F)cc5)cc4[C@H]32)c1	-3.09%
C[C@@H]1CCCCO[C@H](CN(C)Cc2ccc(C(F)(F)F)cc2)[C@H](C)CN([C@@H](C)CO)C(=O)c2cc(NS(=O)(=O)c3cccs3)ccc2O1	-1.41%
O=C(Nc1ccc(Cl)c(Cl)c1)N[C@@H]1CC[C@H](CCn2cc(C3CCCCC3)nn2)O[C@H]1CO	-25.8%
C[C@@H]1CCCCO[C@@H](CN(C)Cc2ccc(C(F)(F)F)cc2)[C@@H](C)CN([C@@H](C)CO)C(=O)c2cc(NS(=O)(=O)c3ccccc3)ccc2O1	5.56%
C[C@@H]1CN([C@@H](C)CO)C(=O)Cc2cc(NC(=O)CCC(F)(F)F)ccc2O[C@H]1CN(C)Cc1ccc(-c2ccccc2)cc1	16.4%
C[C@@H]1CCCCO[C@H](CN(C)Cc2ccc(C(F)(F)F)cc2)[C@H](C)CN([C@H](C)CO)C(=O)c2cc(NS(=O)(=O)c3ccccc3)ccc2O1	19.1%
O=S(=O)(c1ccccc1F)N1CC[C@@H]2[C@@H](CO)Nc3ccc(C4=CCCCC4)cc3[C@@H]21	22.3%
Cc1noc(C)c1S(=O)(=O)N(C)C[C@@H]1OCCCC[C@H](C)Oc2ccc(NS(=O)(=O)c3ccc(Cl)cc3)cc2C(=O)N([C@H](C)CO)C[C@@H]1C	13.2%
C[C@@H]1CCCCO[C@H](CN(C)Cc2ccc(Cl)c(Cl)c2)[C@H](C)CN([C@@H](C)CO)C(=O)c2cc(NC(=O)Nc3ccccc3)ccc2O1	-7.59%
C[C@H](CO)N1C[C@H](C)[C@@H](CN(C)S(=O)(=O)c2ccc(Cl)cc2)OCCCC[C@H](C)Oc2ccc(NS(=O)(=O)c3ccc(Cl)cc3)cc2C1=O	4.88%
C[C@@H]1CN([C@H](C)CO)S(=O)(=O)c2ccc(C#CC3CCCC3)cc2O[C@@H]1CN(C)C(=O)Cc1ccncc1	35.3%
O=C(C[C@H]1CC[C@H]2[C@@H](COC[C@@H](O)CN2Cc2ccc(Oc3ccccc3)cc2)O1)N1CCCCC1	-1.16%
C[C@@H]1CCCCO[C@@H](CN(C)C(=O)Nc2cccc3ccccc23)[C@H](C)CN([C@H](C)CO)C(=O)c2cc(NS(=O)(=O)c3ccccc3)ccc2O1	0.617%
CCCNC(=O)Nc1ccc2c(c1)OC[C@H](C)N(Cc1ccc(-c3ccccn3)cc1)C[C@@H](C)[C@@H](OC)CN(C)C2=O	0.782%
CN1c2ccc(-c3cccc(F)c3)cc2[C@@H]2[C@@H](CCN2C(=O)Cc2ccccc2)[C@@H]1CO	-1.14%
C[C@@H]1CN([C@H](C)CO)C(=O)Cc2cc(NC(=O)Nc3ccc(F)cc3)ccc2O[C@H]1CN(C)Cc1ccc(Cl)c(Cl)c1	18.8%
COc1ccc(NC(=O)Nc2ccc3c(c2)CC(=O)N([C@H](C)CO)C[C@@H](C)[C@@H](CN(C)Cc2ccc(Oc4ccccc4)cc2)O3)cc1	9.51%
C[C@@H]1CCCCO[C@H](CN(C)Cc2ccc(C(F)(F)F)cc2)[C@H](C)CN([C@H](C)CO)C(=O)c2cc(NS(=O)(=O)c3cccs3)ccc2O1	9.68%
